# Shiga toxin inh = blocks Shiga toxin action in Vero cells | Vero cells, Shiga toxin protein synthesis inhibition reporter | inhibition, % at 38.7 µM | 290,000 tested, 9.2% active; in the data active means inhibition mostly above about 28%, no sharp cut-off; inactive means mostly below about 43%; further: 0% is about no effect
# Sm TGR inh = S. mansoni TGR enzyme inhibition. Q962Y6. purified TGR, DTNB reduction, TNB absorbance 405 nm. Potency, µM (series often up to 114 µM), for inactives: top-dose activity change, negative = inhibition, usual class: inhibitors. 360,000 tested, 3% active; further: potency means the concentration at half of the fitted maximal effect; on the % scale 0 is the no-effect control and ±100 the full control effect; nearly all actives have a fitted effect of over 60% in size
#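 TGR 20 nM + NADPH 100 uM (dispensed conc.), cpd preinc 15 min RT; start with NADPH (500 uM addition) then DTNB (15 mM addition). Kinetic TNB absorbance, 405 nm filter. Four-parameter Hill fit across titration.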
# Pf growth 96h = inhibits malaria parasite growth, 96 h. P. falciparum luciferase reporter growth, 96 h. Potency, µM (doses to about 28.7 µM), without a hit: at the top dose activity change, negative = inhibition, most hits filed as inhibitors. 320,000 tested, 6.9% active; further: potency means the concentration at half of the fitted maximal effect; on the % scale 0 is the no-effect control and ±100 the full control effect
#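 Erythrocytes infected with luciferase-expressing P. falciparum were dispensed at 2% hematocrit and 0.05% parasitemia (final), then incubated with compounds 96 hours at 37 C in 5% CO2. Luminescence after detection reagent addition reported growth.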
# NS1 inh = influenza NS1 inhibition; Potency, µM (series often up to 46.1 µM), for the others: at the highest dose activity, positive = more growth; 270,000 tested, 0.4% active; calls by dose curve; further: potency means the concentration at half of the fitted maximal effect; actives are rising curves; nearly all actives have a fitted effect of over 50% in size
#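 Recovery from NS1-induced slow growth read by OD600 in budding yeast switched to galactose assay medium (pH 6.0, -URA) at 1:100 dilution. Compound 23 nl per well; the matching strain lacking NS1 serves as control.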
# Pf growth 48h = P. falciparum growth inhibition at 48 hours (one generation); P. falciparum luciferase growth in erythrocytes, 48 h; Potency, µM (series often up to 28.7 µM), inactives show top-dose activity change, negative = inhibition, usual class: inhibitors; 310,000 tested, 5.9% active; AID 504832; further: potency means the concentration at half of the fitted maximal effect; on the % scale 0 is the no-effect control and ±100 the full control effect
#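 Erythrocytes infected with P. falciparum carrying an integrated firefly luciferase reporter (2% hematocrit, 0.1% parasitemia final) were exposed to compounds in RPMI 1640 with 0.5% Albumax at 37 C, 5% CO2. Growth inhibition was scored as reduced luminescence.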
# CHX counter = counter-screen for Shiga toxin inhibitors: cycloheximide protein synthesis inhibition | cell reporter, cycloheximide protein synthesis inhibition counterscreen | max response, % | 300,000 tested, 12% active; in the data active means max response mostly above about 13%, no sharp cut-off; inactive means mostly below about 14%; further: read at 38.3 µM for the half of the compounds with a filed dose; 0% is about no effect
# Active calls of the source: *; ? = inconclusive; nt = no result given; [ ] = dose if it differs, or a comment. Compounds with a hit are over-represented: about 21% of the library has one in this group of screens. Unless noted, the call rests on the fitted dose curve; in most records, active means well fitted curve in the direction sought with a large enough effect; inconclusive means small, poorly fitted or top-dose-only effect, or another doubt; inactive means no such curve, though single readings can be large; an effect the other way counts as inactive or inconclusive.
SMILES,Shiga toxin inh,Sm TGR inh,Pf growth 96h,NS1 inh,Pf growth 48h,CHX counter
CCCc1cc(C(=O)NC2CCCCC2)no1,61*,10%,31%,-16%,105%,62*
NC(=O)c1nsc(C(=O)N(c2cccc(F)c2)C(C(=O)NCC2CCCO2)c2c[nH]c3ccccc23)c1N (stereo not drawn),36,18µM*,-15%,-7%,?,1
CC(C)N(CCO)Cc1nc(C(c2ccccc2)c2ccccc2)no1,-3,39%,9.3µM*,21%,?,-1
CC1(C)SC2C(NC(=O)C(C(=O)O)c3ccccc3)C(=O)N2C1C(=O)O (stereo not drawn),nt,nt,1%,nt,-5%,nt
CCOC(=O)Cc1csc(NC(=O)CSc2nnc(C3CC3)n2C)n1,-2,-4%,13µM*,3%,2%,-2
COc1ccc(N2CC(NC(=O)c3ccc4c(c3)OCO4)CC2=O)cc1 (stereo not drawn),nt,-1%,nt,nt,nt,nt
FC(F)(F)c1cccc(-c2nc(-c3ccncc3)no2)c1,29,0%,30%,5%,?,1
Cc1ccc(Nc2nc(-c3sc(N)nc3C)cs2)cc1,46*,0%,-12%,5%,28%,40*
Cc1ccc(C2(c3noc(CN4CCOCC4)n3)CCCC2)cc1,6,-4%,?,-5%,9%,-2
CCc1cc2c(=O)c(-c3cscn3)coc2cc1OC,101*,0%,19%,-6%,0%,17
Cc1ccc(C(=O)Nc2ccccc2N2CCOCC2)cc1S(=O)(=O)N1CCOCC1,nt,-1%,?,nt,13µM*,nt
O=C(NCc1ccc(F)cc1Cl)c1cc(=O)[nH]c2ccc(S(=O)(=O)N3CCCCC3)cc12,nt,4%,nt,nt,nt,nt
NC(=O)CSc1nc2ccccc2n1-c1ccccc1,-7,-23%,9.3µM*,10%,-16%,-5
Cc1ccc(C)c(N2CCN(c3cnn(-c4nc5ccccc5s4)c(=O)c3Cl)CC2)c1,138*,7%,218%,-5%,194%,64*
CC(/C=C/c1ccccc1)=N\Nc1ccccc1[N+](=O)[O-],89*,-9%,-26%,nt,97%,32*
N#CCSc1ccccc1NC(=O)COc1ccc(-c2nnco2)cc1,nt,2%,?,nt,?,nt
O=C(Nc1ccc(F)c(F)c1)c1cccnc1,-8,16%[11.4 µM],10µM*,-4%,nt,1
Cc1ccc2cc(CCNC(=O)C(C)C)c(=O)[nH]c2c1,2,0%,9%,-1%,20%,1
Cn1nnnc1P(=O)(c1ccccc1)c1ccccc1,-12,14%,10µM*,5%,-13%,2
CCCCN1/C(=C/c2ccc3ccccc3[n+]2CC)Sc2ccccc21,-9,nt,24%,-62%,2.9µM*,-2
CC(=O)Nc1ccc(S(=O)(=O)Nc2cccc(-c3csc(C)n3)c2)cc1,8,41%,?,-1%,59%,-2
O=C(CCc1nc2ccccc2s1)Nc1ccccc1,22,-1%,16%,-16%,6%,11*
CC1=CC(c2ccccc2)n2nc(NS(=O)(=O)c3ccc(C)cc3)nc2N1 (stereo not drawn),2,35µM*,7%,?,10%,10
O=C(N/N=C/c1ccccn1)c1ccc(NC(=O)c2ccc(F)cc2)cc1,25,11%,-26%,8%,?,11
O=C(CS(=O)(=O)c1ccccc1)Nc1ccccn1,-20,0%,24%,0%,20%,-3
SMILES,Shiga toxin inh,Sm TGR inh,Pf growth 96h,NS1 inh,Pf growth 48h,CHX counter
COc1ccc(N(CC(=O)N2CCc3ccccc3C2)S(C)(=O)=O)cc1,2,5%,5%,5%,nt,6
CCOC(=O)c1cc(-c2nnc(SCC(=O)Nc3ccc(F)cc3)o2)c(C)nc1C,-5,11%[11.4 µM],12µM*,-7%,nt,-2
COc1ccc(-c2n[nH]c(=S)n2-c2ccc3c(c2)OCCO3)cc1,16,-1%,-19%,13%,-1%,11
Cc1ccc(S(=O)(=O)N2CCC(=O)N([C@H](COCc3cccc(C)c3)Cc3ccccc3)CC2)cc1,15,nt,nt,nt,nt,17
COCCCNC(=O)c1ccc2nc3ccccc3c(=O)n2c1,-1,25%,nt,-6%,43%,13*
CCC/C(=N\NC(=O)c1cccc(C)c1)c1ccccc1,59*,22%,5%,-3%,29%,56*
CCNc1nc(Oc2ccc(C(=O)OCC)cc2)nc(SC)n1,-19,-25%,6%,-32%,12µM*,-4
O=C(Nc1ccc2c(c1)OCO2)c1ccc(Cl)nc1,65,10%,70%,-9%,nt,17
CCCCC(=O)Nc1cc(OC)c(NC(=O)C2CCCCC2)cc1OC,-10,-7%,-28%,13%,-15%,-1
O=C(c1cccc(Cl)c1)N1CCCC(C(=O)N2CCN(c3ccccc3)CC2)C1 (stereo not drawn),50*,-17%,11%,-22%,-24%,24*
COc1ccc(S(=O)(=O)N2CCCCCC2)cc1NC(=O)CN(C)Cc1ccc2c(c1)OCO2,nt,-2%,?,nt,12µM*,nt
COC(=O)CCn1nnc(-c2ccc(C)cc2)n1,60*,-13%,nt,-8%,9%,32*
COc1ccccc1CCNC(=O)C(=O)NCCC1CCCCN1S(=O)(=O)c1ccccc1 (stereo not drawn),nt,-1%,82%,nt,50%,nt
O/N=C1\CCSc2ccc(F)cc21,58*,-23%,98%,7%,58%,33*
COc1cccc(NC(=O)CSC2=Nc3ccccc3C3=NC(CC(=O)NCCc4ccccc4)C(=O)N23)c1 (stereo not drawn),nt,1%,nt,nt,nt,nt
CCC(=O)N/N=C(\C)CC(=O)Nc1ccc(F)cc1,18,-14%,-6%,nt,1%,2
O=C(Nc1cccc(S(=O)(=O)N2CCCC2)c1)c1cccc(S(=O)(=O)N2CCOCC2)c1,nt,-3%,?,nt,12µM*,nt
O=C(c1cccc(Oc2ccc([N+](=O)[O-])cc2Cl)c1)N1CCOCC1,-8,-11%,?,-7%,10%,-3
COc1ccc(-c2noc(C3CCCN(C(=O)c4cccc(C)c4)C3)n2)cc1 (stereo not drawn),nt,-1%,34%,-24%,-15%,-3
Cc1cccc(C)c1NC(=O)c1nc(SC(C)C)ncc1Cl,nt,0%,nt,nt,nt,nt
COc1cc(/C=C/c2ccc(O)cc2)cc(OC)c1,84*,0%,nt,nt,nt,56*
CCOC(=O)c1[nH]c2cc(OC)c(OC)cc2c1N,0,-24%,18%,-4%,nt,2
